# An excerpt weighted towards active compounds, which were near 1.7% of everything screened.
# PTHR1 agonist: PTHR1 (human) receptor agonism; Q03431; HEK293 GP2 PTHR1 cells, GloSensor cAMP luminescence, 1 h; Potency, µM (series often up to 115 µM), without a hit: at the top dose activation, usual class: activators; 410,000 tested, 0.075% active; note: nearly all actives have a fitted effect of over 55% in size
#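 HEK-293-derived GP2 cells expressing PTHR1 and a GloSensor cAMP reporter, 3,000/well, plated overnight, given luciferin plus IBMX (each 0.5 mM as added) for 1 h at 37 °C, then compound for 1 h at 37 °C. Luminescence was read after 15 min at room temperature.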
# GLP1R inv ag: GLP-1 receptor (human) inverse agonism. HEK293 GLP-1R CRE-luciferase, luminescence, 24 h; GLP-1R form is constitutively active. Potency, µM (doses to about 38.3 µM), inactives show at the highest dose activity change, negative = inhibition, actives largely listed as inhibitors. AID 624417. 410,000 tested, 1.6% active; note: % is set by controls: 0 for no effect and ±100 for the full control effect; nearly all actives have a fitted effect of over 55% in size
# Target sequence (P43220 whole entry, looked up): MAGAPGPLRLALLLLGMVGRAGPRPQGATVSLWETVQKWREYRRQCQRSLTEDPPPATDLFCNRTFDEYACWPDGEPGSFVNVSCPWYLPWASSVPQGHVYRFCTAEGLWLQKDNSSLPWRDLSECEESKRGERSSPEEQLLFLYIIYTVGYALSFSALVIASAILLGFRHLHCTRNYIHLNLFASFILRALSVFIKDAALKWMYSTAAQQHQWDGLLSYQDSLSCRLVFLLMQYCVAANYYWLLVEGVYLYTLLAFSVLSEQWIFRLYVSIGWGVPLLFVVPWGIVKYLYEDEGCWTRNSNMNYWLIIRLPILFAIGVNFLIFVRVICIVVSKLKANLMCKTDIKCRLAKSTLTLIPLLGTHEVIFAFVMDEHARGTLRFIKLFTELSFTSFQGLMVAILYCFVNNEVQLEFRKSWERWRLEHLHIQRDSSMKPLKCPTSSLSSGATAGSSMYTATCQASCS
#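 Stable HEK293 clone (constitutively active GLP-1R + cAMP-response luciferase); 200 cells/uL plated, 12 h pre-culture, compound 24 hr, 37 deg C/5% CO2; detection reagent 12 min RT; luminescence.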
# RGS4 inh: inhibitors of human regulator of G protein signaling 4; P49798; Transcreener GDP fluorescence polarization, RGS4-accelerated GTP hydrolysis; Potency, µM (titrated, usually from 114 µM), without a hit: top-dose activity change, negative = inhibition, most hits filed as inhibitors; 390,000 tested, 0.039% active; note: % is set by controls: 0 for no effect and ±100 for the full control effect; nearly all actives have a fitted effect of over 75% in size
# Target sequence (P49798 whole entry, looked up): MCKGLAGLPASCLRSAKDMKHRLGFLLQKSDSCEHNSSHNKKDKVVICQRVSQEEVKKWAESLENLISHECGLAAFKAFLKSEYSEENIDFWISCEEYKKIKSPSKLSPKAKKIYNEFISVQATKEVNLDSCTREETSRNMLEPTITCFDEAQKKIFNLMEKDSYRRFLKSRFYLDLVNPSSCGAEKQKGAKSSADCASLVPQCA
#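 MLSMR compounds (23 nl, pin-transferred) preincubated 10 min at room temperature with a 500nM (2x) first reagent, then RGS4 at 900nM (2x) plus Transcreener GDP mix added; fluorescence polarization (620/688 nm) read before and after 90 min at 30 °C.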
# GLP1R cytotox: cytotoxic in the GLP-1 receptor inverse agonist counter-screen; HEK293 cAMP-luciferase reporter cells, luminescence, 24 h; Potency, µM (top dose mostly 38.3 µM), for the others: top-dose activity change, negative = inhibition, hits mostly inhibitors; 410,000 tested, 0.13% active; AID 624418;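 note: loss of luciferase light is scored as toxicity; % is set by controls: 0 for no effect and ±100 for the full control effect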
#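 A 23 nL compound transfer followed 12 hours of cell culture at 37 deg C; exposure then lasted 24 hr. Luciferase assay detection reagent was dispensed and plates read for luminescence after a 12 min room-temperature wait.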
# GLP-1R agonist: activates the human GLP-1 receptor | Potency, µM (titrated, usually from 45.6 µM), inactives show at the highest dose activation, actives largely listed as activators | AID 624172 | HEK293 GLP-1R CRE-luciferase, luminescence, 4-6 h; cells express a hypersensitive GLP-1R form | 380,000 tested, 0.007% active | P43220; note: % of control where 0% means no effect
# * marks the source's active call; other numbers are inactive results; i = inactive; ? = inconclusive; nt = not tested or not shown; [ ] = dose if it differs, or a comment. Calls come from the whole dose curve; as a rule, active = well fitted curve in the direction sought with a large enough effect; inconclusive = small, poorly fitted or top-dose-only effect, or another doubt; inactive = no such curve, though single readings can be large; an effect the other way counts as inactive or inconclusive. Potency is the fitted concentration of half-maximal effect.
SMILES,PTHR1 agonist,GLP1R inv ag,RGS4 inh,GLP1R cytotox,GLP-1R agonist
O=C(Cc1ccccc1)Nc1nc2ccc(Cl)cc2c2nc(-c3ccco3)nn12,nt,nt,38µM*,nt,nt
CC1=C(C(=O)N(C(C)C)C(C)C)CC(CC(=O)NCC2CCCCC2)C(=O)N1Cc1ccc(C(C)(C)C)cc1 (stereo not given),-56%,nt,nt,nt,nt
Cc1ccccc1OCC(O)CN1CCN(CC(O)COc2ccccc2C)CC1 (stereo not given),-25%,8.9µM*,3%,-6%,-2%
CCOC(=O)c1cc(-c2ccccc2)sc1NC(=O)C(C)C,-44%,-26%,?,4%,7%
c1ccc(CCNc2ncnc3scc(C4COc5ccccc5O4)c23)cc1 (stereo not given),?,7.9µM*,13%,?,-13%
COc1ccc2cc(C(=O)N(C)Cc3ccccc3)[nH]c2c1,i,17%,-3%,0%,3%
COc1ccc(C(CNC(=O)c2oc3c(Cl)cccc3c2C)N2CCCC2)cc1 (stereo not given),-59%,10µM*,-10%,?,23%
Cc1ccc(-c2nnc(CSc3nnc(COc4cccc5ccccc45)n3-c3ccccc3)o2)cc1,-33%,11µM*,-3%,6%,17%
CC1(C)CC(=O)CC2(C1)NCC(c1ccccc1)c1c2[nH]c2ccccc12 (stereo not given),-59%,10µM*,1%,-12%,8%
Fc1ccc2[nH]c3c(c2c1)CN(C(=S)NCc1ccccc1)CC3,-12%,5µM*,-7%,-11%,-2%
c1ccc(CN2CCC(CNc3ncnc4ccccc34)C2)cc1 (stereo not given),-7%,?,-12%,-25%,2%
COc1cccc(NC(=S)N2CCN(C/C=C/c3ccccc3)CC2)c1,i,5.6µM*,-37%,-23%,5%
N#Cc1ccccc1OCC(=O)Nc1cccc(S(=O)(=O)N2CCCC2)c1,0%,4%,-7%,7%,8%
Cc1ccc(Nc2c(-c3ccccc3O)nc3ncccn23)cc1,-5%,10µM*,19%,-15%,-2%
COC(=O)c1cccc(NC2=NS(=O)(=O)c3ccccc32)c1,-6%,14%,-28%,0%,nt
Cn1cc(S(=O)(=O)N2CCCC2)cc1C(=O)O,-1%,0%,4%,-13%,-5%
CC(C)(C)NC(=O)COC(=O)c1c2c(nc3ccccc13)CCC2,i,-25%,7%,-6%,0%
O=S(=O)(Nc1cc(C(F)(F)F)ccc1N1CCOCC1)c1ccccc1,i,-27%,-6%,3%,-2%
CC1Cc2ccccc2N1C(=O)CNCCCN(C)C (stereo not given),i,?,2%,-15%,-2%
CC1CC2(C)Oc3ccccc3CC2C(C)C1CNCCCN(C)C (stereo not given),-5%,0.89µM*,-6%,?,-8%
COc1ccc(C=C2C(=O)OC(C)(C)OC2=O)cc1OC,0%,22%,-3%,7%,-14%
CCCc1ccc(C(=O)NNc2cc(Cl)ccc2Cl)cc1,-21%,1.3µM*,-22%,-7%,0%
COc1ccc(Cn2c(=O)c3oc4ccccc4c3n(CC(=O)Nc3c(C)cccc3C)c2=O)cc1,-25%,14%,5%,2%,nt
COc1cc(C2Oc3ccccc3C=C2[N+](=O)[O-])cc(OC)c1OC (stereo not given),-64%,11µM*,?,-21%,-17%
O=C(CN1c2ccccc2Sc2ccccc21)NNC(=O)Nc1cccc(Cl)c1,-27%,3.5µM*,-13%,?,5%
SMILES,PTHR1 agonist,GLP1R inv ag,RGS4 inh,GLP1R cytotox,GLP-1R agonist
CC1C/C(=N\NC(N)=S)c2cc(Cl)ccc2S1 (stereo not given),-16%,?,-29%,2.2µM*,-16%
S=C(NCCN(C1CCCCC1)C1CCCC1)Nc1cccc(Cl)c1,i,?,7%,?,0%
Cc1cc(C)cc(-n2c(C)nc3cc(C(=O)NCc4ccccc4Cl)ccc32)c1,i,11µM*,0%,?,nt
CCn1nc(NC(=O)C(C)C)c2cc3cccc(C)c3nc21,-2%,?,-5%,145%,9%
CC(C)(C=O)Cc1cc(C(C)(C)C)c(O)c(C(C)(C)C)c1,-59%,11µM*,-5%[56.9 µM],-13%,4%
Cc1ccc(NC(=O)CCCn2c(=O)c3cccn3c3cccnc32)c(Cl)c1,i,5%,20%,2%,nt
OC[C@@H]1CCCN1Cc1cn(-c2ccccc2)nc1-c1ccc2c(c1)OCO2,11%,?,9%,6%,1%
COc1cc2c3c(c1)c(N=NC(N)=S)c(O)n3C(C)(C)C=C2C,-10%,?,-11%,0.89µM*,29%
O=C(CSc1nc2ccccc2s1)N1N=C(c2cccs2)CC1c1ccc(F)cc1 (stereo not given),-7%,4µM*,6%,-2%,-7%
OCCN1CCN(c2nc(-c3ccccc3)c3cc(Cl)ccc3n2)CC1,-18%,3.5µM*,-19%,117%,-20%
Cc1ccc(-n2ncc3c(N4CCCCC4)ncnc32)cc1Cl,-32%,0.79µM*,1%,2%,nt
CC(NCC(=O)Nc1ccccc1C(=O)NC1CC1)c1cccc(C(F)(F)F)c1 (stereo not given),-31%,13µM*,27%,0%,11%
COc1cc(/C=C/c2ccc3c(Br)cc(Br)c(O)c3n2)ccc1O,i,7.9µM*,?,?,-6%
O=C(Nc1ccc(Cl)c(S(=O)(=O)N2CCOCC2)c1)c1ccc2c(c1)OCO2,-47%,11µM*,-10%,-17%,0%
Cc1cccc(OCC(=O)OCC(=O)NCC2CCCO2)c1C (stereo not given),i,-15%,23%,-2%,-2%
Cc1cc(-c2ccc(C(C)C)c(S(=O)(=O)NCc3ccco3)c2)on1,0%,?,-31%,-5%,21%
CCC(=O)N(c1nnc(SCC(=O)Nc2ccccc2Cl)s1)C1CC1,-4%,7%,6%,-22%,6%
COc1cc2c(cc1OC)C(c1cc(OC)c(OC)c(OC)c1)C1(O)C(=O)OCC1(O)C2 (stereo not given),i,-10%,-1%,?,14%

# Screening data: PubChem BioAssay, National Center for Advancing Translational Sciences (NCATS)
